Out of some 53,000 sequences screened, about 3,700 (7%) were called active. This excerpt belongs to a sample that is enriched for actives. Values without a mark were called inactive.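 How the source made its calls: active means gene knockdowns whose robust z-score for IL-1 alpha signal is at least 2 or at most -2, so actives lie on both sides; inactive means the rest.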

The nature of this assay: Components of the Cytosolic LPS Sensing Pathway: Gene Identification via Genome-wide siRNA Screen.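 Further: robust z of the log signal after scaling to non-targeting control siRNA wells of the plate.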 Particulars: RAW264.7 macrophages, IL-1a HTRF, actives lie on both sides, screened at 100 nM (by protocol), cells primed 5 h with Pam3CSK4 first. The essentials: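 Three distinct siRNAs per gene were tested singly at 100 nM in RAW264.7 macrophages. Following Pam3CSK4 priming and 24 hour LipidA transfection, IL-1a secretion was read by HTRF.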
Background: TR-FRET usually uses a lanthanide donor and a delayed reading to cut background.
Consider GGACACCAUGCCACAGACATT against Hlx, for which the z-score was -1.43.

Consider GGAAGAGCAUAAAAUGUCATT against Trps1, for which the z-score is -0.695.

Consider GGUUUUGGAAAAAGUGGAUTT against Chp1, for which the z-score was -0.867.

As to CGAUGAACACACGUCUUAUTT against Dtl, the z-score was 2.05 (active).

For the sequence CGAUUACAUCCUUUUUGACTT against Gpn3, the z-score is -0.228.

Turning to GGACAUUUUUAUUAGUGGATT against Gtpbp8, the z-score was 1.04.

In the case of GCUUAGAUCACCUAAUGACTT against Parp3, the z-score is 1.18.

On to GCGGGCUUUGCUGAGAUUUTT against Zbtb48, for which the z-score was 0.604.

Turning to GCCGAUCCAUUUUUGGCUCTT against Mlxip, the z-score is 0.86.

For GCCAUCAUCUUUGUUUAGUTT against Gm4952, the z-score is -0.684.

On to GCCUAUCAGAAGCUGUUAATT against Eif2ak2, for which the z-score was 3.59 (active).

With GAUUUUUCAAAUCUUUGGCTT against Plac8, the z-score is -1.52.

Consider GGGAAUGGCUUGAUUCUGUTT against Olfr609, for which the z-score is 0.514.

On to GCCGUUAAACAGUUCUCCCTT against Cyb561a3, for which the z-score is -0.455.

Turning to CCGAGAACUACCUGUGUAATT against Unc119b, the z-score is 0.266.

In the case of GGCUUCUUUUUAAAAGUAGTT against Pcid2, the z-score is -1.28.

In the case of GGACUAUCAUCUGAUGCCATT against Klhl18, the z-score was 2.45 (active).

Regarding CCAGAGUUCUGGGAUUCCATT against Cyp2c66, the z-score was -0.948.

As to “GGAAAAAGAGCUUUUGGUCTT against Piwil2”, the z-score is 0.528.

For the sequence GCUUAUAAAGUAGUGGUUUTT against Wnt2b, the z-score was -0.384.

Regarding GGCAGAGAUUGAGAGCAAGTT against Palm, the z-score was 2.28 (active).

As for CCUGUCGUUUAACCCUGUCTT against Fis1, the z-score is -0.96.

On to GGAAGAUGGGCGACUCUAUTT against Pkmyt1, for which the z-score was 0.176.

GUGGAAAUUAAUCUGGGUUTT against Tmem191c: the z-score was 0.394.

Turning to GCAGAUCAAUGACUAUAGATT against Arhgef11, the z-score was 0.858.

For GGGCAAGAGAGUAGAACUGTT against Ambra1, the z-score was 0.383.

In the case of GGCACACACAUCAAAAGGATT against A530021J07Rik, the z-score is -2.63 (active).

Consider GGAAGAUGAUUAUGAAGAUTT against Apc, for which the z-score was -0.143.

In the case of GGAACCUCCUUAUUCAAUGTT against Rspry1, the z-score was 0.0592.

For the sequence GGACUUCAGAGUGGACAUUTT against Sec16b, the z-score was -0.19.

Consider GGCCUUAGAGAAAAUCUUUTT against Brd3, for which the z-score was 0.871.

With GGUACCUGAGGUAGAAAAGTT against Pnma3, the z-score is -2.5 (active).

As for GGUGGUAAUAGACAAACACTT against Ctdnep1, the z-score is -0.749.

Take GGAAAUGGCCUCCAUGAGATT against Krt14: the z-score is 0.734.

Regarding UGUACUGAUACAUACUUCCTT against Olfr1249, the z-score is -0.487.

Regarding GUGUGAACAGAGGCAGAAATT against Xlr3a, the z-score is -2.46 (active).

Take GCCAUGUGUAUGGUAGUCUTT against Olfr1247: the z-score was -1.22.

As for GCUUUUGACACUUAUAUGATT against Ptk7, the z-score was -0.299.

Turning to CGCGAUUCAGCUCAUUCUCTT against Slitrk1, the z-score was 0.83.

As to GGAACAGAAGUCAAGUGGATT against Acsm5, the z-score was 2.69 (active).

Consider GCCACCAAGUACUUUGGUUTT against Vmn1r76, for which the z-score was 1.34.

Take GCGAAAGAUAUUGUGGAAGTT against Dixdc1: the z-score is -0.511.

For GGUACUGGACCAAAUUGCUTT against Ppp1r15b, the z-score was 2.26 (active).

As to GGAAAUAUUUUCUCAGCAATT against Pcdhga1, the z-score is 1.52.

Turning to GCAUCAUUAUCUUACCAACTT against Olfr826, the z-score was -0.994.

With CCUGCUUCUCUACAACCAUTT against Olfr1209, the z-score was -0.817.

As for GGAGAUAUUAUUGUUCAGATT against Cemip2, the z-score was -0.337.

On to GGCUAAUUCUCAAAGAGAUTT against Dnttip2, for which the z-score is -1.87.

Take CCUGUUAAUGACACCCACGTT against Slc37a2: the z-score was -0.886.

For the sequence GCCACCUAAUUUACAAUCUTT against Ccn3, the z-score was 0.573.

For the sequence GCUGUUCCACAUUGAAGUGTT against Pcdh18, the z-score is 2.84 (active).

In the case of GGUGAGCGUGUAGAGAUGCTT against Fbxo45, the z-score is 0.787.

For CGUGUGAAGUAAAGAUGUUTT against Mrpl57, the z-score is 0.212.

For GGUGGAGGUGUGAUGGAUUTT against Slamf1, the z-score is 5.09 (active).

Consider GAGCUUCUAAUUCACCCUATT against Abcc6, for which the z-score was 0.181.

As to GGAUACCUACCUGGACAGUTT against Dlgap4, the z-score is -1.23.

As to CCAUUUGAUCAAGCUUUAGTT against Spock3, the z-score is 0.0957.

Turning to CCUUCUGCGGCUCAGUCUATT against Bach2os, the z-score is -0.199.

As for “GGAGUAUAUCUCGUUUAUATT against Ube2e2”, the z-score is -0.221.

Regarding CCAAGGUCUAAAAAAAUAGTT against Adamts19, the z-score is -0.907.

In the case of “CGUGGACUCUAUAAUCAACTT against Map7d1”, the z-score was 2.47 (active).

Turning to CCGUGGCGUAUGUGAUCAATT against Map3k5, the z-score was -0.249.

As for CCCUCCGUGUUUUUAAGAUTT against Tbl2, the z-score was 0.176.

With CCUAGAGAUUGGUAUGUACTT against Tmem132e, the z-score was -2.1 (active).

Take GGCAAAUGAGAAACAGCAATT against Cxcl16: the z-score is -2.23 (active).

In the case of GGAUCCUGGUCCAAACUUUTT against Atraid, the z-score is -1.52.

With GGACUGAAUCUUUAAAGGUTT against Nkx1-2, the z-score is 0.199.

GGAUCGGUGAGAUUGUAGCTT against Phyhd1: the z-score was -0.177.

Take GCCACUCACCUAGCAAAGATT against Fbrsl1: the z-score was -1.36.

GCAGUAGAUCCUGAUUUUGTT against Cdh12: the z-score was -0.382.

As to GGUUUUUGUGGCUGAUCUUTT against Zfp711, the z-score is -0.545.

In the case of CCAGGUGUAUAAUAAGAUGTT against Atp8b3, the z-score was 0.271.

In the case of GCUAUGGAUCAAAGAAUUATT against Senp1, the z-score was 0.204.

GGAACUGCCAUUGUAUGGGTT against Myo1g: the z-score is -0.568.

As for CCACCUAUCAGGAUUCAACTT against Sf3b6, the z-score was -3.37 (active).

For GCACAAGCGAAGAAGUUUGTT against Ube2i, the z-score is -0.0933.

Turning to GGAGAUCUGCUCUAAUUAUTT against Eif1ax, the z-score is 2.21 (active).

Turning to GCGUGAACGGAUAAAAAAUTT against Figla, the z-score is 1.09.

Turning to GCAAAAGACCAUCUGAGUGTT against Adig, the z-score was 0.375.

In the case of CGAACAGUGCUUCGUAUGUTT against Lims1, the z-score was -1.04.

As for GGAUACAUUGAGAAAGACUTT against Tor1aip2, the z-score was 2.43 (active).

Consider GGGAAUCCUAGACAUGCUGTT against Nphp4, for which the z-score was -1.91.

As for CCCACUACUGUAAGACAUGTT against Trim46, the z-score was 0.614.

For CCUGGACCCAUGAAGUCUUTT against Ahnak, the z-score was 0.911.

With GGGAACAUGUUUUACUCUUTT against Zfp521, the z-score is 1.63.

For AAACCAUACUUGAAAGAAATT against Olfr943, the z-score was -0.36.

Consider GGACAAAUGAACAUGCUGATT against Edn2, for which the z-score was -2.26 (active).

Regarding GGAUUAAGAAAGAAACAGGTT against Zfp438, the z-score was -0.387.

Regarding GGUAGAUCAGUAAUAGUUATT against Glrb, the z-score is 0.837.

Consider GGAACAGAGAUAUGAAACATT against Olfr738, for which the z-score is -2.4 (active).

Regarding GGAUAUUAACUAUGGGUUUTT against Tlr2, the z-score was 0.605.

As for CGCAGAUCAAUUUUCAUAGTT against Kif2a, the z-score is 0.471.

In the case of GGAUGGUUUUCAUUUGCUUTT against Cd300ld, the z-score was -0.606.

For the sequence GCUCCUAUGCAAACAUUGCTT against Olfr1390, the z-score is 0.489.

Take CCUUUGAAAAAGCUUGCCATT against Tor1aip2: the z-score is 0.0385.

As to GGUUAUUAAGUAGCUUUUCTT against Dtx1, the z-score is 1.64.

As to GGAUGUCAGGACAAAACCATT against Olfr1335, the z-score is -2.51 (active).

Consider CGAGAAGGGAUUUUAGAAGTT against A830018L16Rik, for which the z-score is -0.92.

As for CUCCUUGUCUACCUGAAUATT against Vmn1r213, the z-score was -1.44.

As for GCUUAAGUGUGAUACAGUGTT against Rars2, the z-score is 2.45 (active).

With GGUCAAGGAAUUAGUGAUUTT against Tctex1d1, the z-score is 0.398.

CCGAAAACUUAUCUAGAAATT against BC023105: the z-score is -0.846.

Regarding CCCAGUACAGCCUUGUGGUTT against Med25, the z-score is -2.02 (active).

Take GGCCAUAUGUCAAGAAGUUTT against Svs4: the z-score was -1.24.

Turning to GGAGACACAAAAGAAGAUATT against Sec14l4, the z-score was -0.359.

Take GGAUGACCAGAACUUCAGUTT against Zfp956: the z-score was 2.84 (active).

For the sequence CGGUGAUAACAGACAUUAATT against Aldh8a1, the z-score is -0.561.

Values taken from PubChem BioAssay AID1508600 (Functional Genomics Laboratory (NCATS/FGL), 2020).
